Measured values reported in PubChem BioAssay (EPA / NIEHS).
Some structures have more than one record in an assay (separate samples or runs), and their calls can disagree. Active and inactive are the calls of the source. Rule for the calls: active = hit-call score of the fitted dose curve at least 0.9, where 1 is the maximum; inactive = score below 0.9.

assay: BSK_3C_Proliferation: Cell Proliferation Assessment in the BioMAP Diversity Plus: 3C Assay (AID 2283006); settings: primary human endothelial cells (HUVEC);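 for AC50: potency may reflect either rise or fall in cell number versus DMSO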
Experimental: BSK_3C is a cell-based, multiplexed-readout assay that uses umbilical vein endothelium, a human vascular primary cell, with measurements taken at 24 hours after chemical dosing in a 96-well plate.BSK_3C_Proliferation is an assay component measured in the BSK_3C assay. It measures 0.1% sulforhodamine related to cell proliferation using Sulforhodamine staining technology.Data from the assay component BSK_3C_Proliferation was analyzed into 1 assay endpoint. This assay endpoint, BSK_3C_Proliferation, was analyzed with bidirectional fitting relative to DMSO as the negative control and baseline of activity. Using a type of viability reporter, measures of total protein for gain or loss-of-signal activity can be used to understand the viability at the cellular-level. Furthermore, this assay endpoint can be referred to as a secondary readout, because this assay has produced multiple assay endpoints where this one serves a viability function. To generalize the intended target to other relatable targets, this assay endpoint is annotated to the cell cycle intended target family, where the subfamily is proliferation.
The levels of cell surface (or secreted, indicated by the prefix "s") biomarker endpoints were measured by ELISA. Overt cytotoxicity to cells in confluent adherent cultures (all systems other than the BT system) was assessed by measuring total protein levels using sulforhodamine B (SRB) staining in parallel cultures at the time of biomarker measurements, indicated as SRB endpoints. For proliferation assays for adherent cell types, individual cell types are cultured at sub-confluence and relative cell numbers quantified by SRB staining at time points optimized for each system (48 h: 3C and CASM3C systems; 72 h: BT and HDF3CGF systems; 96 h: SAg system). SRB was performed by staining cells with 0.1% SRB after fixation with 10% TCA and reading wells at 560 nm.Viability and proliferation of PBMC (T cells) was quantified by Alamar Blue reduction for the SAg and BT systems. For PBMC viability (referred to as PBMC Cytotoxicity within the assay endpoint names), cells were plated (75,000/well in a 96-well plate) and then chemical samples added for 1 h before addition of activators, SEB and TSST-1 (20 ng/mL final concentration each). Cells were incubated for 90 h. Then, Alamar Blue (20 uL/well) (Invitrogen, Cat DAL1100) was added for 6 h, and the plates were read with a fluorescence microplate reader at 546/580 nm (excitation/emission). For PBMC proliferation, cells were plated and activated as above but incubated for only 16 h prior to addition of Alamar Blue. Plates were read after 6 h.

| SMILES | outcome | AC50 |
| --- | --- | --- |
| CC(=NC#N)N(C)Cc1ccc(Cl)nc1 | inactive |  |
| CCOP(=S)(OCC)OC(Cl)C(Cl)(Cl)Cl (stereo not given) |  | 32.1 µM (active) |
| CC(Oc1cccc(Cl)c1)C(=O)O (stereo not given) | inactive |  |
| CN(C)C(=O)Nc1cccc(C(F)(F)F)c1 | inactive |  |
| CCOP(=S)(OCC)Oc1cc(C)nc(C(C)C)n1 | inactive |  |
| CCOP(=S)(OCC)Oc1ccc2c(C)c(Cl)c(=O)oc2c1 |  | 9.56 µM (active) |
| COP(=O)(OC)C(O)C(Cl)(Cl)Cl (stereo not given) | inactive |  |
| CN(C)[C@@H]1C(=O)C(C(N)=O)=C(O)[C@@]2(O)C(=O)C3=C(O)c4c(O)cccc4[C@@](C)(O)[C@H]3[C@H](O)[C@@H]12 | inactive | 20 µM (active) |
| CSC1=N[C@@](C)(c2ccccc2)C(=O)N1Nc1ccccc1 |  | 18.9 µM (active) |
| CC1=NNC(=O)N(/N=C/c2cccnc2)C1 | inactive |  |
| CCOP(=S)(Oc1cnc(C(C)(C)C)nc1)OC(C)C (stereo not given) |  | 33.3 µM (active) |
| CNC(=O)ON=C(SC)C(=O)N(C)C | inactive |  |
| CC(C)N(C(=O)SCC(Cl)=C(Cl)Cl)C(C)C |  | 34.7 µM (active) |
| CCCOc1nn(C(=O)NS(=O)(=O)c2ccccc2C(=O)OC)c(=O)n1C | inactive |  |
| CC(C1CC1)C(O)(Cn1cncn1)c1ccc(Cl)cc1 (stereo not given) | inactive |  |
| CCNc1nc(Cl)nc(NC(C)(C)C#N)n1 | inactive |  |
| CCCSP(=O)(OCC)Oc1ccc(Br)cc1Cl (stereo not given) |  | 27.4 µM (active) |
| Cc1nn(-c2cc(NS(C)(=O)=O)c(Cl)cc2Cl)c(=O)n1C(F)F | inactive |  |
| COc1ccc(C(=CC(=O)N2CCOCC2)c2ccc(Cl)cc2)cc1OC | inactive |  |
| COP(=O)(NC(C)=O)SC (stereo not given) | inactive |  |

| SMILES | outcome | AC50 |
| --- | --- | --- |
| CNc1cnn(-c2cccc(C(F)(F)F)c2)c(=O)c1Cl | inactive |  |
| CCOP(=S)(OCC)Oc1ccc([N+](=O)[O-])cc1 | inactive |  |
| FC(F)C(F)(F)OCC(Cn1cncn1)c1ccc(Cl)cc1Cl (stereo not given) |  | 20 µM (active) |
| Nc1nc(N)nc(NC2CC2)n1 | inactive |  |
| N#CSCSC#N |  | 2.07 µM (active) |
| CCOP(=O)(NC(C)C)Oc1ccc(SC)c(C)c1 (stereo not given) | inactive |  |
| COP(=O)(OC)SCn1c(=O)oc2cc(Cl)cnc21 | inactive |  |
| C=C(C)[C@H]1Cc2c(ccc3c2O[C@@H]2COc4cc(OC)c(OC)cc4[C@@H]2C3=O)O1 |  | 1.36 µM (active) |
| CCCOCC(=Nc1ccc(Cl)cc1C(F)(F)F)n1ccnc1 |  | 33.4 µM (active) |
| CC(COc1ccc(Oc2ccccc2)cc1)Oc1ccccn1 (stereo not given) | inactive |  |
| S=C1NCCN1 | inactive |  |
| Cc1cc(C2CC2)nc(Nc2ccccc2)n1 |  | 15.8 µM (active) |
| CNC(=O)Oc1cccc2c1OC(C)(C)O2 | inactive |  |
| COc1cccc(C(=O)NN(C(=O)c2cc(C)cc(C)c2)C(C)(C)C)c1C | inactive |  |
| CC(C)[C@H](C(=O)O[C@H](C#N)c1cccc(Oc2ccccc2)c1)c1ccc(Cl)cc1 |  | 6.57 µM (active) |
| CCOP(=O)(OCC)Oc1cc(C)nc(C(C)C)n1 | inactive |  |
| Cc1ccn2nc(S(=O)(=O)Nc3c(F)cccc3F)nc2n1 | inactive |  |
| CCc1cnc(C2=NC(C)(C(C)C)C(=O)N2)c(C(=O)O)c1 (stereo not given) | inactive |  |
| CCCSP(=O)(OCC)SCCC | inactive |  |
